Each structure is given as a SMILES string. Activity calls are given as the source filed them. Unless noted, the rule behind the calls is not given here.

Here are results for eight molecules from PubChem BioAssay.

Assay [1] in a line: compound effects on lung adenocarcinoma cell viability – A549, calcein-AM fluorescence, 48 h, basal, profiling panel (AID 1162). Note: test concentration not given here. As to conditions: higher = more signal.
A short description of assay [2]: compound effects on differentiated 3T3-L1 adipocyte viability – cell-based, 3T3-L1 adipocytes, calcein-AM fluorescence, 48 h, basal, profiling panel (AID 1163). Note: test concentration not given here. As to conditions: 3T3-L1 adipocytes viability, higher = more signal.
Assay [3] can be described thus: compound effects on hepatocellular carcinoma cell viability – HepG2, calcein-AM fluorescence, 48 h, basal, profiling panel (AID 1164). Note: test concentration not given here. As to conditions: higher = more signal.
The nature of assay [4]: compound effects on multiple myeloma cell viability – MM1S, calcein-AM fluorescence, 48 h, basal, profiling panel (AID 1165).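 Note: viability of MM1S multiple myeloma cells under basal unstimulated conditions; test concentration not given here.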 The following applies: higher = more signal.
Assay [5] in a line: calcein-AM signal in unstimulated myeloma cells – cell-based, calcein-AM fluorescence, 48 h, PK04 Diversity Set, profiling panel (AID 1166).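 Note: cells grown under basal conditions without added stimulus; test concentration not given here.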 As to conditions: RPMI8226 myeloma viability, higher = more signal.
A short description of assay [6]: JC-1 mitochondrial signal, unstimulated HepG2 cells – cell-based, JC-1 fluorescence, 24 h, 100 nL compound, profiling panel (AID 1167). Note: test concentration not given here. As to conditions: HepG2 mitochondrial potential, higher = more signal.
Assay [7] in a line: JC-1 mitochondrial signal, unstimulated adipocytes – cell-based, JC-1 fluorescence, 3T3-L1 adipocytes, 24 h, 100 nL compound, profiling panel (AID 1168). Note: test concentration not given here. The following applies: JC-1 mitochondrial fluorescence, higher = more signal, called active from +8 up or from −8 down.
A short description of assay [8]: JC-1 mitochondrial signal, unstimulated myeloma cells – cell-based, JC-1 fluorescence, RPMI8226, 24 h, 100 nL compound, profiling panel (AID 1169). Note: test concentration not given here. The following applies: JC-1 mitochondrial potential fluorescence, higher = more signal.
The nature of assay [9]: JC-1 mitochondrial signal, unstimulated MM1S myeloma – cell-based, JC-1 fluorescence, 24 h, 100 nL compound, profiling panel (AID 1170). Note: test concentration not given here. The following applies: MM1S mitochondrial potential, higher = more signal.
A short description of assay [10]: resazurin metabolic signal in A549 cells – cell-based, resazurin fluorescence, 24 h, PK04 Diversity Set, profiling panel (AID 1171). Note: test concentration not given here. The following applies: A549 viability, higher = more signal, called active from +8 up or from −8 down.
Assay [11] in a line: resazurin metabolic signal in HepG2 cells – cell-based, resazurin fluorescence, 24 h, PK04 Diversity Set, profiling panel (AID 1172). Note: test concentration not given here. As to conditions: HepG2 viability, higher = more signal.
A short description of assay [12]: budding yeast growth changes without added modifier – OD600, strain BY4716, 24 h, basal condition, primary screen (AID 1173). As to conditions: S. cerevisiae BY4716 growth, OD600, 24 h; higher = more signal, called active from +8 up or from −8 down.
Assay [13] can be described thus: viability profiling in MM1S myeloma cells – cell-based, resazurin fluorescence, basal, 24 h, PK04 Diversity Set, profiling panel (AID 1174). Note: test concentration not given here. As to conditions: higher = more signal, called active from +8 up or from −8 down. A general note: The colour change of resazurin is a common sign of viable cells or microbes.
For assay [14], the target named is Dihydroorotate dehydrogenase (quinone), mitochondrial (Plasmodium falciparum (isolate 3D7)) (UniProt Q08210). As to the kind of experiment: inhibition of P. falciparum DHODH – biochemical, C-terminal His tag, absorbance 600 nm, primary screen (AID 1175).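 Note: recombinant parasite enzyme with a five histidine tag at its C terminus; test concentration not given here.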 The following applies: PfDHODH enzyme, DCIP absorbance 600 nm; higher = more signal, called active from +8 up or from −8 down.
Dihydroorotate dehydrogenase (quinone), mitochondrial (Plasmodium falciparum (isolate 3D7)), sequence (Q08210 whole entry, looked up): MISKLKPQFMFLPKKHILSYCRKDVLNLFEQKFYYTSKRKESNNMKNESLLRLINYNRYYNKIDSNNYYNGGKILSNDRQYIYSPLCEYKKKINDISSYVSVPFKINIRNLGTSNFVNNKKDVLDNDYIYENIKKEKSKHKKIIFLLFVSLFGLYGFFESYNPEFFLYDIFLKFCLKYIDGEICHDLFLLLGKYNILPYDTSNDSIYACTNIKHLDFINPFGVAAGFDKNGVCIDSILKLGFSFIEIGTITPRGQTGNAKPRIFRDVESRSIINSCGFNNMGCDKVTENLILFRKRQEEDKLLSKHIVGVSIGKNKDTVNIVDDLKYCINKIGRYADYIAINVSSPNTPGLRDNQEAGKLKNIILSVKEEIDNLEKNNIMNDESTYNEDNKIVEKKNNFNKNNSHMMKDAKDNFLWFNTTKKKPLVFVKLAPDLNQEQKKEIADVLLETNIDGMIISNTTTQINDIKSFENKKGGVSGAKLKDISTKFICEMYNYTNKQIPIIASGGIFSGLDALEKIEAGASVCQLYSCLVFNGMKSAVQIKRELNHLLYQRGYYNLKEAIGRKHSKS

A short description of assay [15]: inhibition of PAO1 biofilm formation – strain PAO1, LB-PBS medium, absorbance 600 nm, primary screen (AID 1176). Note: test concentration not given here. As to conditions: P. aeruginosa PAO1 growth/biofilm, A600, 12 h; higher = more signal.
Assay [16] is described as follows: growth modulation of vineyard yeast isolate – strain RM11-1a, OD600, basal, 24 h, primary screen (AID 1177).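 Note: cultures grown under basal conditions with no added stressor; test concentration not given here.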 As to conditions: S. cerevisiae RM11-1a growth, OD600, 24 h; higher = more signal, called active from +8 up or from −8 down.
Assay [17] can be described thus: growth of efflux-deficient E. coli DRC39 – strain DRC39, OD650, 24 h, E. coli filamentation inducers, primary screen (AID 1178).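 Note: growth measured as culture turbidity by optical density at 650 nm; test concentration not given here.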 The following applies: E. coli DRC39 acrAB, higher = more signal, called active from +8 up or from −8 down.
A short description of assay [18]: growth of efflux-deficient E. coli DRC39 – strain DRC39, OD650, 48 h, E. coli filamentation inducers, primary screen (AID 1179).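 Note: screen aims at cell division blockers that make cells filament.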 The following applies: E. coli DRC39 delta-acrAB growth, higher = more signal, called active from +8 up or from −8 down.
Assay [19] can be described thus: viability profiling in RPMI8226 myeloma cells – cell-based, resazurin fluorescence, basal, 24 h, PK04 Diversity Set, profiling panel (AID 1180).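 Note: RPMI8826 multiple myeloma cell line at 5000 cells per well; test concentration not given here.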 The following applies: higher = more signal.
The target of assay [20] is E3 ubiquitin-protein ligase XIAP (Homo sapiens) (UniProt P98170). As to the kind of experiment: small molecules binding XIAP protein – biophysical, small-molecule microarray, fluorescence 635 nm, primary screen (AID 1181).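 Note: score merges 667 nm emission and signal to noise over triplicate slides.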 As to conditions: higher = more signal.
E3 ubiquitin-protein ligase XIAP (Homo sapiens), sequence (P98170 whole entry, looked up): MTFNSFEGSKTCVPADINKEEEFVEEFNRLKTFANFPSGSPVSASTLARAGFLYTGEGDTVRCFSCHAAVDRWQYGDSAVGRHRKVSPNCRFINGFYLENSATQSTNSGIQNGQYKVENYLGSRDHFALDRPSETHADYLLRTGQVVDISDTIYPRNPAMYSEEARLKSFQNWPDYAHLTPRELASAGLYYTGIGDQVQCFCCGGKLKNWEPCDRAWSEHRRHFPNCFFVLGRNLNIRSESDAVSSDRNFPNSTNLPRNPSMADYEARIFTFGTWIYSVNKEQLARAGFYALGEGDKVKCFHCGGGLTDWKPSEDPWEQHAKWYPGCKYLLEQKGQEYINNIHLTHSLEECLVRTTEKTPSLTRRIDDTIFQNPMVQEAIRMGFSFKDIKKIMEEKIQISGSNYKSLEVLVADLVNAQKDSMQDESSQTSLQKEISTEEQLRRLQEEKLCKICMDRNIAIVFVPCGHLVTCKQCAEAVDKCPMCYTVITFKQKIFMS

As for `O=C1OCCC/C=C\[C@H]2OC34C=CCN(c5ccc6ccccc6c5)C(=O)[C@H]3N(CCCO)C(=O)[C@@H]4C12` (stereo not given in full), the z-score in assay [1] was -0.416; in assay [2], 1.34; in [3], 0.275; in [4], 0.392; in [5], -0.686; in [6] it was -0.36. Also, the z-score in assay [7] was -0.41 (inactive); in [8] it was -0.0534; in assay [9] it was 1.37; in assay [10], 0.252 (inactive); in assay [11], -0.408; in [12], 0.556 (inactive). Moreover, the z-score in assay [13] was -0.104 (inactive); in assay [15], -0.636 (inactive); in assay [16] it was -1.1 (inactive); in assay [17], -0.0367 (inactive); in assay [18] it was -0.0547 (inactive); in [19] it was 0.375. Moreover, the composite z-score in assay [14] is -0.818 (inactive); in assay [20] it was -0.332.
Regarding `CN1C(=O)C2C=CC(C(O)c3cc(C(F)(F)F)cc(C(F)(F)F)c3)N(NC(=O)OC(C)(C)C)C2C1=O` (stereo not given), the z-score in [1] was -1.29; in assay [2], -0.122; in [3], -0.938; in assay [4], 0.319; in [5] it was -1.06; in assay [6], -1.28. The z-score in assay [7] is 1.03 (inactive); in [8] it was 0.191; in assay [9], 0.546; in assay [10] it was 1.14 (inactive); in assay [11], -0.725; in assay [12], -0.752 (inactive). The z-score in assay [13] is -0.117 (inactive); in assay [15], -0.379 (inactive); in assay [16], 0.215 (inactive); in assay [17] it was -0.676 (inactive); in assay [18], -1.22 (inactive); in [19], 0.349. The composite z-score was -0.251 (inactive) in assay [14] and 0.394 in [20].
On to `COC(=O)[C@@]1(Cc2ccc(F)cc2)[C@H]2c3cc(C(=O)N4CCCC4)n(C)c3C[C@H]2CN1C(=O)c1ccccc1`, for which the z-score was -0.893 in assay [1]; 0.502 in assay [2]; -0.429 in [3]; -1.63 in assay [4]; -1.01 in assay [5]; 1.29 in [6]. For the same molecule, the z-score in assay [7] is -1 (inactive); in [8], -0.392; in [9], -0.206; in assay [10], 1.13 (inactive); in assay [11], 0.0015; in assay [12], -1.24 (inactive). The z-score in assay [13] is -0.698 (inactive); in assay [15], 0.523 (inactive); in assay [16], 0.309 (inactive); in assay [17], -0.359 (inactive); in assay [18], -0.482 (inactive); in assay [19] it was -0.069. The composite z-score in assay [14] was -0.316 (inactive); in assay [20], 0.49.
`COCCOC(=O)N1C(=O)[C@@]2(c3ccccc31)[C@H](c1ccccc1OCCO)N1[C@H](c3ccccc3)[C@H](c3ccccc3)OC(=O)[C@H]1[C@@H]2C(N)=O`: the z-score in [1] was -1.59; in [2], 0.61; in [3], -1.85; in [4] it was -3.32; in assay [5] it was -4.57; in assay [6], -0.88. In addition, the z-score in assay [7] is -0.27 (inactive); in assay [8], -1.15; in assay [9], -1.21; in assay [10], -1.78 (inactive); in [11], -0.704; in [12] it was 1.82 (inactive). Besides, the z-score is -2.78 (inactive) in assay [13]; 2.07 (inactive) in assay [15]; 1.98 (inactive) in assay [16]; 0.322 (inactive) in [17]; -0.528 (inactive) in [18]; -4.57 in [19]. The figures for the composite z-score in assay [14] and in assay [20] were 0.565 (inactive) and -0.288, respectively.
For `CC1(C)C(=O)C(c2ccccc2)=C2CN3C(=O)N(CCc4ccccc4)C(=O)C3(Cc3ccc(C(F)(F)F)cc3)C=C21` (stereo not given), the z-score in assay [1] was -0.902; in assay [2], -0.586; in assay [3], 0.409; in assay [4], -1.49; in [5], -1.75; in assay [6], -2.08. Besides, the z-score is -2 (inactive) in assay [7]; -0.00804 in [8]; -0.421 in [9]; 0.43 (inactive) in [10]; -0.967 in assay [11]; 1.72 (inactive) in [12]. Further, the z-score in assay [13] is -1.33 (inactive); in [15], 0.0539 (inactive); in assay [16], 1.9 (inactive); in assay [17], -1.01 (inactive); in assay [18], -0.756 (inactive); in assay [19] it was -1.03. Besides, the composite z-score in assay [14] was 0.46 (inactive); in assay [20], 0.0322.
`CO[C@H]1O[C@H](CO)[C@@H](OC(=O)c2ccc(Br)cc2)[C@@H]2OC(=O)[C@H](Cc3ccccc3)C/C=C/C[C@@H](Cc3ccccc3)C(=O)O[C@@H]12`: the z-score is 1.77 in assay [1]; 0.863 in assay [2]; 0.857 in assay [3]; -0.389 in assay [4]; 0.0226 in assay [5]; -0.0867 in [6]. Besides, the z-score in assay [7] is -1.37 (inactive); in assay [8] it was 0.796; in assay [9], -0.823; in assay [10], -1 (inactive); in assay [11], 0.722; in assay [12], -2.04 (inactive). For the same molecule, the z-score in [13] was -1.33 (inactive); in [15] it was -0.124 (inactive); in assay [16], -1.42 (inactive); in [17] it was 1.74 (inactive); in assay [18], 2.16 (inactive); in [19], 0.425. For the same molecule, the values for the composite z-score in assay [14] and in [20] were -0.854 (inactive) and 0.154, respectively.
Take `CC(C)N1CC=CC23O[C@@H]4/C=C\CCCOC(=O)C4[C@H]2C(=O)N(CCCCCCO)[C@@H]3C1=O` (stereo not given in full): the z-score in assay [1] is 1.46; in assay [2] it was -0.377; in assay [3] it was 0.922; in assay [4], 1.49; in assay [5], 0.0006; in assay [6], 1.14. The z-score is -0.0751 (inactive) in [7]; -0.659 in [8]; 1.23 in assay [9]; 1.51 (inactive) in [10]; 0.95 in assay [11]; -1.13 (inactive) in assay [12]. The z-score is 1.3 (inactive) in assay [13]; -0.401 (inactive) in [15]; 0.0759 (inactive) in assay [16]; 1.62 (inactive) in assay [17]; 1.93 (inactive) in [18]; 0.708 in [19]. Moreover, the composite z-score is -0.475 (inactive) in [14] and 0.0537 in [20].
As to `COC(=O)C(CC#Cc1ccc2c(c1)[C@]1(C(=O)N2)[C@H](c2ccc(O)cc2)N2[C@H](c3ccccc3)[C@H](c3ccccc3)OC(=O)[C@H]2[C@@H]1C(=O)N1CCCCCCC1)C(=O)OC`, the z-score in [1] is 1.58; in assay [2], 0.581; in assay [3], 1.98; in [4], 0.362; in assay [5], -2.56; in [6] it was 0.945. Further, the z-score in [7] was -0.174 (inactive); in [8], -0.799; in assay [9], -0.158; in assay [10], -0.636 (inactive); in [11] it was -0.123; in assay [12], 0.303 (inactive). Moreover, the z-score in assay [13] is -0.961 (inactive); in assay [15] it was 1.6 (inactive); in [16] it was 0.27 (inactive); in assay [17], 0.196 (inactive); in assay [18], -0.0767 (inactive); in assay [19] it was -3.94. Besides, the composite z-score in assay [14] is -7.28 (inactive); in assay [20], 0.557.
